Results filed as inconclusive are left out. More than one record can exist for a structure, and the calls need not agree. Calls of active or inactive are those of the source. Unless noted, calls follow the shape of the full dose curve.

This passage reports Potency results from PubChem BioAssay (Tox21).

A short description of assay [1]: Nuclear factor erythroid 2-related factor 2/antioxidant responsive element (Nrf2/ARE) small molecule agonists: qHTS cell viability counter screen in human keratinocytes (AID 1919968; active = well fitted curve in the direction sought with a large enough effect in the repeat runs; an effect the other way counts as inactive or inconclusive; also: nearly all actives have a fitted effect of over 55% in size). The method in brief:
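In human HaCaT keratinocytes stably expressing an ARE-driven luciferase, compound exposure lasted 23 h at 37 C under 5% CO2. Viable cells are quantified with a protease-based fluorogenic reagent (CellTiter-Fluor) read 1 h after addition.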
On the technique in general: In qHTS, concentration-response curves come from the screen itself.

Assay [2] in a line: Nuclear factor erythroid 2-related factor 2/antioxidant responsive element (Nrf2/ARE) small molecule agonists: luciferase reporter gene qHTS assay in human keratinocytes (AID 1919969). Also: nearly all actives have a fitted effect of over 35% in size. Also: potency is read from the fitted curve at half-maximal effect. A general note: A reporter such as luciferase makes a cellular process visible.
Assay [3] concerns the target Gonadotropin-releasing hormone receptor (Homo sapiens) (UniProt P30968). Description: Human gonadotropin-releasing hormone receptor (GnRHR) small molecule agonists, calcium flux assay in GnRHR-HEK293 cells (AID 1920063). Also: nearly all actives have a fitted effect of over 35% in size. Put shortly:
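Intracellular calcium rise is the read-out: engineered human GnRHR HEK293 cells, dye-loaded, are exposed to DMSO-dissolved compounds and fluorescence at Ex/Em 480/540 is tracked for 3 min.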
A general note: A change in cytosolic calcium serves as a functional read-out for many receptors and channels.

The target of assay [4] is KiSS-1 receptor (Homo sapiens) (UniProt Q969F8). Description: Human kisspeptin (KISS1R) small molecule agonists, calcium flux assay in KISS1R-HEK293 cells (AID 1920064; active = well fitted curve in the direction sought with a large enough effect in the repeat runs; an effect the other way counts as inactive or inconclusive). The method in brief: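 Concentration-response testing used 15 concentrations in triplicate on human KISS1R-expressing HEK293 cells. Calcium-dependent fluorescence (Ex/Em 480/540) was followed kinetically for 3 min after compound transfer.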

The nature of assay [5]: G protein-coupled receptor (GPCR) small molecule agonists, calcium flux assay: HEK293 wild type cell line counter screen (AID 1920065). The method in brief: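 Fluorescence intensity signals activation. After overnight (18 h) culture and a 1 h calcium dye load at 37 C, compounds are added by pin tool and the plate read at 480/540 nm for 3 min in 1 s steps.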
The nature of assay [6]: p53 small molecule agonists, cell-based qHTS assay with human liver microsomes (AID 1963577). The method in brief:
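p53RE-bla reporter cells were pre-incubated 5 h at 37 C, then treated with compounds plus human liver microsomes (0.5 mg/mL final) and NADPH (0.5 mg/mL final) for 16 h at 37 C. Beta-lactamase activity was read by LiveBLAzer fluorescence after 2 h at room temperature.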

Assay [7] can be described thus: p53 small molecule agonists, cell-based qHTS assay with rat liver microsomes (AID 1963578). Put shortly: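 p53RE-bla cells were exposed to compounds together with rat liver microsomes (0.5 mg/mL final) and NADPH (0.5 mg/mL final) for 16 h at 37 C, then read by LiveBLAzer beta-lactamase fluorescence after 2 h at room temperature.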
The nature of assay [8]: p53 small molecule agonists, cell-based qHTS assay with human liver microsomes: qHTS cell viability counter screen (AID 1963579). Also: nearly all actives have a fitted effect of over 45% in size. Put shortly: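 p53RE-bla cells (4,000/well) were pre-incubated 5 h at 37 C, then given compounds in DMSO plus human liver microsomes (0.5 mg/mL final) and NADPH (0.5 mg/mL final) for 16 h at 37 C. Viability was read by CellTiter-Glo luminescence.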

A short description of assay [9]: p53 small molecule agonists, cell-based qHTS assay with rat liver microsomes: qHTS cell viability counter screen (AID 1963580). Also: nearly all actives have a fitted effect of over 45% in size. The method in brief: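 After the beta-lactamase ratio was read, CellTiter-Glo was added to the same wells and luminescence measured at 30 min; cells had been treated 16 h at 37 C with compounds, rat liver microsomes and NADPH (0.5 mg/mL final each).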

The nature of assay [10]: p53 small molecule agonists, cell-based qHTS assay: qHTS cell viability counter screen (AID 1963581). Also: nearly all actives have a fitted effect of over 45% in size. The method in brief: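 Luminescence from CellTiter-Glo, reflecting ATP content, serves as the cytotoxicity measure; it is taken after the 2 h reporter substrate step in HCT-116 p53RE-bla cells dosed for 16 h at 37 C.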
Assay [11] is described as follows: p53 small molecule agonists, cell-based qHTS assay (AID 1963582; active = well fitted activation curve with a large enough effect in the signal ratio in the repeat runs, not every such curve was filed as active; the % refers to the signal ratio). The method in brief:
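After plating, p53RE-bla cells sat 5 h in the incubator; compounds or DMSO vehicle were pinned in; a 16 h incubation at 37 C followed; FRET substrate was added and, 2 h later at RT, fluorescence was measured.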

Assay [12] deals with 5-hydroxytryptamine receptor 2A (Homo sapiens) (UniProt P28223). Description: 5-hydroxytryptamine receptor 2A (HTR2A) small molecule antagonists, cell-based qHTS assay (AID 1963586). Also: nearly all actives have a fitted effect of over 45% in size. The method in brief:
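CHO cells stably expressing human HTR2A were plated for 18 h at 37 C, then loaded with calcium dye for 1 h. Compounds were preincubated 5 min at room temperature before DOI (4 nM solution) was added. Kinetic fluorescence was read for 3 min.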

Assay [13] shares this target. Description: 5-hydroxytryptamine receptor 2A (HTR2A) small molecule agonists, cell-based qHTS assay (AID 1963587). Also: nearly all actives have a fitted effect of over 30% in size. The method in brief: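 CHO cells stably expressing human HTR2A, plated 18 h, loaded with calcium dye 1 h at 37 C. Agonist mode: compounds added and intracellular calcium fluorescence recorded kinetically for 2 min at 1 sec intervals.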
Assay [14] addresses Muscarinic acetylcholine receptor M1 (Homo sapiens) (UniProt P11229). Description: Cholinergic receptor muscarinic 1 (CHRM1) small molecule agonists, cell-based qHTS assay (AID 1963589). Also: nearly all actives have a fitted effect of over 35% in size. The method in brief: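 Fluorescent calcium dye reports M1 activation in stably transfected CHO cells. Compounds, 15 concentrations, added after 1 h dye loading at 37 C; kinetic reading at 1 sec intervals.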

A short description of assay [15]: cAMP Responsive Elements (CRE) small molecule agonists, cell-based qHTS assay (AID 1963590). Put shortly: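 Compound exposure lasted 3 h at 37 C/5% CO2 in CRE-bla HEK 293T cells grown in assay medium with 10% dialyzed FBS and 25 mM HEPES. Reporter signal came from LiveBLAzer B/G FRET substrate, 2 h, room temperature.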
The target in assay [16] is Beta-2 adrenergic receptor (Homo sapiens) (UniProt P07550). The experiment in a line: Adrenergic beta2 receptor (ADRB2) small molecule antagonists, cell-based qHTS assay (AID 1963592). Also: series mostly up to about 92 µM; nearly all actives have a fitted effect of over 50% in size. Put shortly: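 Assay format: CHO-ADRB2 cells, 18-20hr seeding at 37C/5% CO2, then compound plus 1nM isoproterenol agonist mix for 0.5hr RT. Homogeneous time-resolved fluorescence cAMP detection after 1hr, expressed as 665/615 nm ratio.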

Assay [17] has as its target D(2) dopamine receptor (Homo sapiens) (UniProt P14416). Description: Dopamine D2 receptor (DRD2) small molecule agonists, cell-based qHTS assay (AID 1963594). Also: nearly all actives have a fitted effect of over 35% in size. Put shortly: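 HEK293 cells stably expressing human DRD2, pre-treated with PDE inhibitor Ro20-1724 (0.1 mM final) and compound 10 min at room temperature, then stimulated with NKH477 (200nM […]) for 30 min. cAMP read by HTRF (665/620 nm).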

Assay [18] shares this target. The experiment in a line: Dopamine D2 receptor (DRD2) small molecule antagonists, cell-based qHTS assay (AID 1963595; active = well fitted inhibition curve with a large enough effect in the signal ratio in the repeat runs, with a control signal flat; the % refers to the signal ratio). Put shortly: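 HTRF cAMP read-out at 665 and 620 nm emission (340 nm excitation). Antagonist mode: compounds were tested against 12 nM quinpirole in DRD2-HEK293 cells, with 200 nM NKH477 raising cAMP and 0.1 mM Ro20-1724 blocking its breakdown.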
Assay [19] deals with Muscarinic acetylcholine receptor M1 (Homo sapiens) (UniProt P11229). The experiment in a line: Cholinergic receptor muscarinic 1 (CHRM1) small molecule antagonists, cell-based qHTS assay (AID 1963588). Also: nearly all actives have a fitted effect of over 40% in size. Put shortly:
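Compounds were tested at 15 concentrations in three independent runs. Dye-loaded CHRM1-CHO cells were exposed 5 min at room temperature before stimulation by acetylcholine added at 50nM. Intracellular calcium was read kinetically on FDSS for 3 min.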

Assay [20] can be described thus: cAMP Responsive Elements (CRE) small molecule antagonists, cell-based qHTS assay (AID 1963591; active = well fitted inhibition curve with a large enough effect in the signal ratio in the repeat runs, not every such curve was filed as active; the % refers to the signal ratio). Put shortly: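 Stimulation used NKH477 at a final 0.25 uM for 3 h in compound-treated CRE-bla HEK293T cells, seeded 18 h beforehand. Reporter activity was measured with LiveBLAzer B/G FRET substrate after 2 h at room temperature.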

Chain of 5-hydroxytryptamine receptor 2A (Homo sapiens) (P28223 whole entry, looked up): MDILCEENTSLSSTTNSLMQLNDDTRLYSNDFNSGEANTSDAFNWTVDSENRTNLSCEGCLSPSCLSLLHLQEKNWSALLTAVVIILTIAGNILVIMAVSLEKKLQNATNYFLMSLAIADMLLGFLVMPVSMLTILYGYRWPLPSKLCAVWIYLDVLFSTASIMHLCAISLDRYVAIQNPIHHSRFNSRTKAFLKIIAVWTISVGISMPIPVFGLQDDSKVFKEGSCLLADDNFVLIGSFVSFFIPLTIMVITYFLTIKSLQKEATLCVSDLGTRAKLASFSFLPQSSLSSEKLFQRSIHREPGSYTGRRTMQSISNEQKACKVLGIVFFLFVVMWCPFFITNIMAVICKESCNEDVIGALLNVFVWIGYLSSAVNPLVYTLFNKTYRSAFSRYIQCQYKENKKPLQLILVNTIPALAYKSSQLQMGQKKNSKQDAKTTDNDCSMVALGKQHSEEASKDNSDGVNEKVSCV
Chain of Beta-2 adrenergic receptor (Homo sapiens) (P07550 whole entry, looked up): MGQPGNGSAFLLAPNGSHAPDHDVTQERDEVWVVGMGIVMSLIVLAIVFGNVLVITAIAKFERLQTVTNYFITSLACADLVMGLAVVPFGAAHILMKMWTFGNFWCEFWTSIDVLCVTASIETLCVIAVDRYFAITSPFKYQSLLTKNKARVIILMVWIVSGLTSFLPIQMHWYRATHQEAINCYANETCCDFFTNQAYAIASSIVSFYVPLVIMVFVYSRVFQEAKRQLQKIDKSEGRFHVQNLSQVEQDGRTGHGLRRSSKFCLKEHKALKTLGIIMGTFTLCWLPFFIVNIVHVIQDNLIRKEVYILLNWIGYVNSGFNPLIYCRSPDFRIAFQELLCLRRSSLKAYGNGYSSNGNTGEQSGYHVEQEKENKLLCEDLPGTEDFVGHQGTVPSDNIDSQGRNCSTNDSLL
Chain of Gonadotropin-releasing hormone receptor (Homo sapiens) (P30968 whole entry, looked up): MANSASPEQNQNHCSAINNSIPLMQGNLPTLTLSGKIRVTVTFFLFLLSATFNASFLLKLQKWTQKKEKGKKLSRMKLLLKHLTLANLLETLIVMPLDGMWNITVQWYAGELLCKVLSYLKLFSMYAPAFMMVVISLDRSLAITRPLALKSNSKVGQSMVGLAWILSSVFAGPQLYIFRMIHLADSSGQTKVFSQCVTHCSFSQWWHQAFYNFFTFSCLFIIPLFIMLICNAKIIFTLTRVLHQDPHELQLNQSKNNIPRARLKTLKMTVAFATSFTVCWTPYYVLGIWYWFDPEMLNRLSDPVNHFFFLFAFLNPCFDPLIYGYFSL
Chain of KiSS-1 receptor (Homo sapiens) (Q969F8 whole entry, looked up): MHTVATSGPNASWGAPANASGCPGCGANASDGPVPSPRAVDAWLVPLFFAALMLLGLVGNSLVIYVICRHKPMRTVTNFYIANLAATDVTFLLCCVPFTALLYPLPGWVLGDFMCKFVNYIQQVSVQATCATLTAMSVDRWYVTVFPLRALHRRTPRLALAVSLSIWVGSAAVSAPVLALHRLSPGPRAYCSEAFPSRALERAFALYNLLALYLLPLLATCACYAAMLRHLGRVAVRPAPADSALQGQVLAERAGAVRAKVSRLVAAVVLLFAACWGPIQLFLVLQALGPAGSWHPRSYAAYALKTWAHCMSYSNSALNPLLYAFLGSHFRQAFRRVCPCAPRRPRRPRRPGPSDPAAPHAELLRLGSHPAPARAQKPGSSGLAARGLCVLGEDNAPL
Chain of Muscarinic acetylcholine receptor M1 (Homo sapiens) (P11229 whole entry, looked up): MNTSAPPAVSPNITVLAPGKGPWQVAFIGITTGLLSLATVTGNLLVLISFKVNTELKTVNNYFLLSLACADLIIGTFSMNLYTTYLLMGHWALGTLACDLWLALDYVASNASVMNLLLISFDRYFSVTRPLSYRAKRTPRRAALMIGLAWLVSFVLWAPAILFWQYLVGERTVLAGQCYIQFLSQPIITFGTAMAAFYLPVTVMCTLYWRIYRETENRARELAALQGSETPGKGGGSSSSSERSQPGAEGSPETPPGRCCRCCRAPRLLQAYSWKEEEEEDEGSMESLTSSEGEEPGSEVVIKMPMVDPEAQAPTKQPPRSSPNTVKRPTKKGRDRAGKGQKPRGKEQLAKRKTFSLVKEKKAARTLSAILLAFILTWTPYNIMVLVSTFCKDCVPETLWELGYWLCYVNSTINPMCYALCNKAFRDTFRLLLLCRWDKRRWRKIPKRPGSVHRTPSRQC
Chain of D(2) dopamine receptor (Homo sapiens) (P14416 whole entry, looked up): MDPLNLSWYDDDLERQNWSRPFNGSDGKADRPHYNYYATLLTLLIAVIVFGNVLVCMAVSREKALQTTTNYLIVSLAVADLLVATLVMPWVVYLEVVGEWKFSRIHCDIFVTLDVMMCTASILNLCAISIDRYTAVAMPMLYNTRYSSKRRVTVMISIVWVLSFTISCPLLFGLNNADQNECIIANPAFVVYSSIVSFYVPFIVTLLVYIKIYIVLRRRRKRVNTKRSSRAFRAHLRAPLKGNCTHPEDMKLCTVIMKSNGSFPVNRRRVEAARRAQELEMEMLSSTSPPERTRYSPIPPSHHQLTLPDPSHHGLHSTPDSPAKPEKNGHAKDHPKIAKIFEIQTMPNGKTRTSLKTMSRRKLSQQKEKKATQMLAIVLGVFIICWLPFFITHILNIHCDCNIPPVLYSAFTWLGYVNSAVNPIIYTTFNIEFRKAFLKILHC

With `CCOC(=O)Nc1cccc(OC(=O)Nc2ccccc2)c1`, the Potency result in [1], in assay [2], in assay [3], in [4], in assay [5] and in [6] was “inactive” in each case. Also, the Potency entry in [7], in [8], in assay [9], in assay [10], in [11] and in [12] was “inactive” each time. In addition, the Potency result in [13], in assay [14], in [15], in assay [16], in assay [17] and in assay [18] was “inactive” throughout.
As to `Brc1ccc(Br)cc1`, the Potency result in [1], in assay [2], in assay [3], in assay [4], in assay [5] and in [6] was “inactive” each time. Moreover, the Potency result in assay [7], in assay [8], in [9], in [10], in [11] and in assay [13] was “inactive” in each case. Also, the Potency result in [19], in [14], in [15], in assay [20], in assay [16] and in assay [17] was “inactive” each time. Moreover, the Potency entry in assay [18] was “inactive”.
Consider `COC(=O)Nc1cccc(OC(=O)Nc2cccc(C)c2)c1`, for which the Potency result in assay [1], in assay [3], in assay [4], in [5], in assay [6] and in assay [7] was “inactive” each time. The Potency entry in [8], in assay [9], in assay [10], in [11], in [13] and in [19] was “inactive” each time. Also, the Potency entry in assay [14], in [15], in [20], in assay [16], in [17] and in assay [18] was “inactive” in each case. For the same compound, the Potency in assay [2] is 13.7 µM (active) and inactive.
Consider `CCCCC(CC)CO[N+](=O)[O-]` (stereo not drawn), for which the Potency result in assay [1], in assay [2], in assay [3], in [4], in assay [5] and in [6] was “inactive” in each case. Moreover, the Potency entry in assay [7], in [8], in assay [9], in [10], in assay [11] and in assay [12] was “inactive” each time. Further, the Potency entry in [13], in assay [15], in assay [20], in [16], in [17] and in assay [18] was “inactive” each time.
On to `CCN(Cc1ccc(Cl)nc1)/C(=C/[N+](=O)[O-])NC`, for which the Potency result in assay [1], in [2], in assay [3], in assay [4], in assay [5] and in assay [6] was “inactive” in each case. Also, the Potency result in [7], in assay [8], in assay [9], in assay [10], in assay [11] and in [12] was “inactive” in each case. Besides, the Potency result in [19], in assay [14], in assay [15], in [20], in assay [16] and in assay [17] was “inactive” each time. Moreover, in assay [18], the Potency result is “inactive”.
Take `c1ccc(N=Nc2ccccc2)cc1`: the Potency entry in [1], in assay [2], in assay [3], in assay [4], in [5] and in assay [6] was “inactive” throughout. The Potency result in assay [7], in assay [8], in [9], in assay [10], in [11] and in assay [12] was “inactive” throughout. Also, the Potency result in assay [19], in [14], in assay [15], in assay [20], in [16] and in [17] was “inactive” each time. For the same compound, in [18], the Potency entry was “inactive”.
With `BrCCBr`, the Potency result in [1], in assay [2], in assay [3], in [4], in assay [5] and in assay [6] was “inactive” in each case. In addition, the Potency entry in [7], in assay [8], in assay [9], in assay [10], in [11] and in assay [12] was “inactive” in each case. Moreover, the Potency entry in assay [19], in [14], in [15], in assay [20], in assay [16] and in assay [17] was “inactive” in each case. For the same compound, the Potency entry in assay [18] is “inactive”.
Turning to `CN(C)N`, the Potency result in [1], in [2], in assay [3], in [4], in [5] and in assay [6] was “inactive” in each case. The Potency result in [7], in assay [8], in assay [9], in [10], in assay [11] and in assay [12] was “inactive” throughout. For the same compound, the Potency entry in [13], in assay [15], in assay [20], in assay [16] and in assay [18] was “inactive” each time.
